TrxR1 substrate – qHTS Assay for Substrates of Mammalian Selenoprotein Thioredoxin Reductase 1 (TrxR1): qHTS; AID 588456, 2011; purified TrxR1 substrate turnover, NADPH consumption readout; actives 0.01% (n = 390,000); Potency, µM (series often up to 114 µM); Thioredoxin reductase 1, cytoplasmic (Rattus norvegicus), O89049; further: nearly all actives have a fitted effect of over 50% in size
Target sequence (O89049 whole entry, looked up): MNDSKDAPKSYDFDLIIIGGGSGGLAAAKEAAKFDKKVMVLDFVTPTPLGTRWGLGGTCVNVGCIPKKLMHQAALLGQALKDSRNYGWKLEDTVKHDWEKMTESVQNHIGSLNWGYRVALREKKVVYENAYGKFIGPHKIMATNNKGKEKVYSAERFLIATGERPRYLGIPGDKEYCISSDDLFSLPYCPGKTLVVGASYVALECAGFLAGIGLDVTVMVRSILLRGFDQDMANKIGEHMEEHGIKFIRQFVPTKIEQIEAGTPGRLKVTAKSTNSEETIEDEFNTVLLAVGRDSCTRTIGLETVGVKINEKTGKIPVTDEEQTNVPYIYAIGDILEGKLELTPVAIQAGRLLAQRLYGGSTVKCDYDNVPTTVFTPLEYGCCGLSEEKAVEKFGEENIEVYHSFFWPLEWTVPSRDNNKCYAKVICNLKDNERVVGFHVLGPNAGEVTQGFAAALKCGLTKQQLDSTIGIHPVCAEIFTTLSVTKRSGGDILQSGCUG
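Rat TrxR1, dispensed at 90 nM, was prereduced with 400 uM NADPH (final) for 5 min at ~22 deg C, then incubated with compound 15 min before 400 uM selenite. A first-read NADPH fluorescence drop versus no-compound background flagged substrates.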
TrxR1 inh – qHTS Assay for Inhibitors of Mammalian Selenoprotein Thioredoxin Reductase 1 (TrxR1): qHTS. Thioredoxin reductase 1, cytoplasmic (Rattus norvegicus), O89049. recombinant rTrxR1, NADPH fluorescence consumption, selenite substrate. Potency, µM (highest dose often 114 µM), actives largely listed as inhibitors. actives 1% (n = 390,000). AID 588453, 2011; further: nearly all actives have a fitted effect of over 65% in size
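Rat TrxR1 (90 nM in the dispensed reagent) was pre-reduced with 400 uM NADPH for 5 min at room temperature, then incubated with compound for 15 min. After 400 uM selenite was added, NADPH fluorescence (Ex 340/Em 450 nm) was followed for 8 min.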
GALK inh – qHTS Assay for Inhibitors of Human Galactokinase (GALK); P51570; Purified GALK, Kinase-Glo residual ATP luminescence; Potency, µM (titrated, usually from 57.5 µM), actives largely listed as inhibitors; actives 0.007% (n = 270,000); AID 1868, 2009
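The enzyme phosphorylates galactose (100 uM) using ATP (35 uM); inhibition is detected as higher residual ATP, quantified by bioluminescence after 1 h reaction at room temperature, pH 8.0.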
PI4K2A block – qHTS for small molecular inhibitors of PI4K2A. Phosphatidylinositol 4-kinase type 2-alpha (Homo sapiens), Q9BTU6. purified PI4K2A, ADP-Glo luminescence, 1 h; hits give low values. activity change, negative = inhibition, % at 76.9 µM. actives 0.13% (n = 420,000). AID 1346378, 2018; in the data active means activity change below about -50%; inconclusive means mostly about -30% to -49%
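In this quantitative HTS, ADP production by PI4K2A was quantified luminescently after 1 h at ambient temperature; 100 microM adenosine served as plate-quality control.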
PKM2 act – qHTS Assay for Activators of Human Muscle isoform 2 Pyruvate Kinase | Pyruvate kinase PKM (Homo sapiens), P14618 | purified PKM2, Kinase-Glo ATP luminescence, activation; response scale: 0% is enzyme alone, no compound | Potency, µM (titrated, usually from 57.5 µM), actives largely listed as activators | actives 0.34% (n = 260,000) | AID 1631, 2009; further: nearly all actives have a fitted effect of over 55% in size
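hPK-M2, >95% pure; 0.1 mM ADP / 0.5 mM PEP final; imidazole pH7.2 buffer w/ 7 mM MgCl2, 50 mM KCl; 1 h RT; Kinase-Glo lum. Intermediate enzyme activity for dual inhibitor/activator qHTS.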
Large screens that a line does not name were inactive; ! = not active in a repeat. This is a sample that favours compounds with a hit; in the whole collection about 1.2% have one here. Unless noted, the call rests on the fitted dose curve; in most records, active means well fitted curve in the direction sought with a large enough effect; inconclusive means small, poorly fitted or top-dose-only effect, or another doubt; inactive means no such curve, though single readings can be large; an effect the other way counts as inactive or inconclusive.

O=C1c2cc(S(=O)(=O)NCCO)ccc2-c2ccc(S(=O)(=O)NCCO)cc21	PKM2 act 5.6µM
COC(=O)C[C@@H]1CC[C@H]2[C@@H](COc3ccc(NC(=O)Nc4ccc(C)cc4)cc3C(=O)N2C)O1	none (no result: TrxR1 substrate, TrxR1 inh, GALK inh, PKM2 act)
CCOc1cccc2cc(-c3nnc(NCc4ccco4)s3)c(=O)oc12	TrxR1 inh 7.9µM, PI4K2A block inconclusive
CCOC(=O)c1sc(N2C(=O)C(O)=C(C(=O)c3ccco3)C2c2ccco2)nc1C (stereo unspecified)	TrxR1 inh 32µM
CCS(=O)(=O)N1CCN(S(=O)(=O)c2ccc3c(c2)OCCO3)CC1	PKM2 act 3.5µM
OC[C@H]1O[C@H](O[C@]2(CCl)O[C@H](CCl)[C@@H](O)[C@@H]2O)[C@H](O)[C@@H](O)[C@H]1Cl	none (no result: TrxR1 substrate, TrxR1 inh, GALK inh, PKM2 act)
COc1ccc(C2Nc3ccccc3C(=O)N2Cc2ccco2)cc1COc1c(C)cccc1C (stereo unspecified)	TrxR1 inh 20µM (no result: GALK inh, PI4K2A block, PKM2 act)
C#CCNC(=O)C[C@H]1C[C@@]2(C(=O)OCC)CCCC3=C2N(CCC3)C1=O	none (no result: TrxR1 substrate, TrxR1 inh, GALK inh, PKM2 act)
CC(=O)c1ccc(Nc2ccc3cc(S(=O)(=O)N4CCCC4)ccc3n2)cc1	none (no result: GALK inh, PKM2 act)
CCCCCCSc1ccc([C@@H]2[C@H]3C(=O)N(C)C(=O)[C@H]3[C@]3(C(=O)OC)CCCCN23)cc1	none (no result: GALK inh, PKM2 act)
N#Cc1ccsc1NC(=O)CCS(=O)(=O)c1ccccc1	TrxR1 inh 3.2µM
Clc1ccccc1-c1nnc2sc(-c3ccc4c(c3)OCO4)nn12	none
COC(=O)c1ccc(OC(=O)c2ccccn2)cc1	none
CCCCCCSc1ccc([C@@H]2[C@@H]3C(=O)N(CC)C(=O)[C@@H]3[C@]3(C(=O)OC)CCCCN23)cc1	PI4K2A block -52 (no result: GALK inh, PKM2 act)
COC(=O)c1ccc(-c2ccc3c(c2)[C@]2(CCC[C@@H](O)[C@@H]2NC(=O)CCc2ccccc2)C(=O)N3Cc2ccccc2)cc1	none (no result: TrxR1 substrate, TrxR1 inh, GALK inh, PKM2 act)
O=C(N1CCOCC1)N1CCN(c2ccccc2F)CC1	PI4K2A block -62
CC(C)C[C@H](NC1(C(=O)NC2CCCCC2)CCN(C(=O)OC(C)(C)C)CC1)C(=O)NCCc1c[nH]c2ccccc12	none (no result: TrxR1 substrate, TrxR1 inh, GALK inh, PKM2 act)
C#CCN1C(=O)C(O)(CC(=O)/C=C/c2ccco2)c2ccccc21 (stereo unspecified)	TrxR1 inh 39.8µM
c1ccc(CCc2nn3c(Cn4cnc5ccccc54)nnc3s2)cc1	PKM2 act inconclusive
O=C(c1cccc([N+](=O)[O-])c1)N1CCN(Cc2ccc3c(c2)OCO3)CC1	PI4K2A block -69
COCCn1c(SCC(=O)Nc2ccccc2)nc2c1c(=O)[nH]c(=O)n2C	PKM2 act 6.31µM
O=S(=O)(NC(=S)NC1CCCCC1)c1ccccc1	TrxR1 inh 3.2µM
CCOC(=O)C1=C(CC)OC(N)=C(C#N)C1c1ccc(NC(C)=O)cc1 (stereo unspecified)	TrxR1 inh 44.7µM (no result: GALK inh)
COc1ccc(N=C(N)NC(=O)OCc2ccccc2)cc1	none (no result: TrxR1 substrate, TrxR1 inh, GALK inh, PKM2 act)
Cc1cccc(Cn2cc(COC(=O)N3CCCC3)nn2)c1	none (no result: TrxR1 substrate, TrxR1 inh, GALK inh, PKM2 act)
CS(=O)(=O)c1ncc(Cl)c(C(=O)N(Cc2ccc(Cl)cc2)Cc2ccco2)n1	TrxR1 inh 0.708µM (no result: GALK inh, PKM2 act)
S=C(Nc1ccccc1)N1CCCCCC1	none
Cc1ccc(S(=O)(=O)N2CCCN(S(=O)(=O)c3ccc4c(c3)OCCO4)CC2)cc1	PKM2 act 0.35µM
NN/C(=C\[N+](=O)[O-])Nc1ccc(Cl)cc1	TrxR1 inh 15.8µM
O=C1/C(=C/N(C(=O)c2ccco2)c2ccc(Br)cc2)Sc2ccccc21	TrxR1 inh 14.1µM
CCCS(=O)(=O)c1c(S(=O)(=O)CCC)c2c(N)cccn2c1C(=O)OC	TrxR1 inh 7.9µM
COc1ccccc1-n1ncc2c(=O)[nH]c(SCC(=O)Nc3ccc(Cl)cc3)nc21	none (no result: GALK inh, PKM2 act)
CC(C)n1c(SCC(=O)Nc2ccccc2)nc2c1c(=O)n(C)c(=O)n2C	PKM2 act 14.1µM
O=C(NCCO)C(=O)Nc1c2c(nn1-c1ccc(F)cc1)CSC2	none (no result: GALK inh, PKM2 act)
CCCCNS(=O)(=O)c1ccc2nc(SCC(=O)c3ccc(C#N)cc3)[nH]c2c1	PKM2 act 22µM
CCOC(=O)C1=C(O)c2ccccc2C(=O)/C1=C\c1ccc(C)cc1	TrxR1 inh 11.2µM, PKM2 act inconclusive
COCCn1c(N)c(C(=O)NS(=O)(=O)c2ccc(C)cc2)c(=O)[nH]c1=O	PKM2 act 25.1µM
Cc1ccc(N(CN2C(=O)C3CC=CCC3C2=O)C(=O)c2ccco2)cc1Cl (stereo unspecified)	TrxR1 inh 14µM
COc1ccccc1N1CCN(C(=O)C2CCN(S(=O)(=O)c3cccs3)CC2)CC1	none (no result: GALK inh, PKM2 act)
C[C@H]1[C@@H](OC(=O)Nc2ccc(C#N)cc2)CC[C@@]23CCCN2C(=O)CCC[C@@H]13	none (no result: TrxR1 substrate, TrxR1 inh, GALK inh, PKM2 act)
CCn1c(SCC(=O)Nc2ccccc2)nc2c1c(=O)n(C)c(=O)n2C	PKM2 act 7.94µM
Cc1ccc(NC(=S)c2ccncc2)c(C)c1	TrxR1 inh 20µM

High-throughput results (PubChem)
